Laboratory results as given in PubChem BioAssay (EPA / NIEHS).
The source made the active and inactive calls. The calls were made as follows: active = hit-call score of the fitted dose curve at least 0.9, where 1 is the maximum; inactive = score below 0.9.

What was measured:
Conditions in all cases: mRNA level, 48 h; actives raise or lower the signal
[1] = read-out: DNA damage-inducible transcript 3 (DDIT3), DDIT3 (gene 1649); assay: LTEA_HepaRG_DDIT3: Life Technologies and Expression Analysis (LTEA) Assay for DNA damage-inducible transcript 3 (DDIT3) using HepaRG (AID 2283488)
Summary of the method: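 Cells are human HepaRG liver cells treated for 48 h with eight half-log concentrations up to 100 uM in 0.5% DMSO. Transcript levels come from qRT-PCR normalized to three housekeeping genes, with activity fitted in both directions relative to vehicle.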

[2] = read-out: Early growth response protein 1 (EGR1) transcription factor, EGR1 (gene 1958); assay: LTEA_HepaRG_EGR1: Life Technologies and Expression Analysis (LTEA) Assay for Early growth response protein 1 (EGR1) transcription factor using HepaRG (AID 2283490)
Summary of the method: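 EGR1 expression change in human HepaRG after 48 h chemical exposure, assessed by housekeeping-normalized qRT-PCR; concentration-response up to 100 uM, fitted in both directions against DMSO controls.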

[3] = read-out: Ezrin (EZR), EZR (gene 7430); assay: LTEA_HepaRG_EZR: Life Technologies and Expression Analysis (LTEA) Assay for Ezrin (EZR) using HepaRG (AID 2283491)
Summary of the method: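 HepaRG, 48 h chemical exposure, 8-pt half-log series from 100 uM, 0.5% DMSO vehicle, duplicates. Read-out: EZR mRNA by TaqMan qRT-PCR (Fluidigm array), housekeeping-normalized; bidirectional curve fit vs DMSO baseline.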

[4] = read-out: Cytochrome P450 3A7 (Homo sapiens) (UniProt P24462); assay: LTEA_HepaRG_CYP3A7: Life Technologies and Expression Analysis (LTEA) Assay for CYP3A7 using HepaRG (AID 2283492)
Summary of the method: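 qRT-PCR of CYP3A7 in HepaRG lysates after 48 h treatment; concentration-response (8 points, max 100 uM) analysed bidirectionally relative to 0.5% DMSO controls.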

[5] = read-out: Fatty Acid-Binding Protein 1 (FABP1), FABP1 (gene 2168); assay: LTEA_HepaRG_FABP1: Life Technologies and Expression Analysis (LTEA) Assay for Fatty Acid-Binding Protein 1 (FABP1) using HepaRG (AID 2283494)
Summary of the method: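 Values reflect bidirectional concentration-response fitting of FABP1 mRNA change against 0.5% DMSO controls. Human HepaRG cultures received eight half-log doses (top 100 uM) for 48 h; expression quantified by TaqMan qRT-PCR with housekeeping-gene normalization.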

[6] = read-out: Cytochrome P450 4A22 (Homo sapiens) (UniProt Q5TCH4); assay: LTEA_HepaRG_CYP4A22: Life Technologies and Expression Analysis (LTEA) Assay for Cytochrome P450 4A22 (CYP4A22) using HepaRG (AID 2283495)
Summary of the method: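 Concentration-response (8 points, max 100 uM, 0.5% DMSO) in human HepaRG liver cells after 48 h exposure. CYP4A22 mRNA by TaqMan qRT-PCR with housekeeping-gene normalization.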

[7] = read-out: Cytochrome P450 7A1 (Homo sapiens) (UniProt P22680); assay: LTEA_HepaRG_CYP7A1: Life Technologies and Expression Analysis (LTEA) Assay for Cytochrome P450 7A1 (CYP7A1) using HepaRG (AID 2283496)
Summary of the method: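 HepaRG, 48 h exposure, 8-pt half-log series from 100 uM, 0.5% DMSO vehicle, duplicates. Readout: TaqMan qRT-PCR mRNA vs three housekeeping genes; bidirectional curve fit against DMSO baseline.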

[8] = read-out: Glutathione S-Transferase (GSTA2), GSTA2 (gene 2939); assay: LTEA_HepaRG_GSTA2: Life Technologies and Expression Analysis (LTEA) Assay for Glutathione S-Transferase (GSTA2) using HepaRG (AID 2283497)
Summary of the method: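 Oxidative-stress marker GSTA2 is quantified by TaqMan qRT-PCR in HepaRG cultures treated 48 h across an eight-point range to 100 uM. Expression is normalized to endogenous controls and compared with 0.5% DMSO vehicle.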

[9] = read-out: Glutamate-cysteine ligase catalytic (GCLC), GCLC (gene 2729); assay: LTEA_HepaRG_GCLC: Life Technologies and Expression Analysis (LTEA) Assay for Glutamate-cysteine ligase catalytic (GCLC) using HepaRG (AID 2283498)
Summary of the method: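 Oxidative-stress marker GCLC is measured as mRNA change in human HepaRG liver cells after 48 h chemical treatment in 0.5% DMSO, eight concentrations from 100 uM. Activity is fitted bidirectionally against vehicle.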

[10] = read-out: growth arrest and DNA damage 45 (GADD45G), GADD45G (gene 10912); assay: LTEA_HepaRG_GADD45G: Life Technologies and Expression Analysis (LTEA) Assay for growth arrest and DNA damage 45 (GADD45G) using HepaRG (AID 2283499)
Summary of the method: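 Concentration-response in HepaRG: 48 h dosing, 0.5% DMSO, highest level 100 uM. GADD45G expression by qRT-PCR, normalised to endogenous controls; bidirectional fit to DMSO.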

[11] = read-out: Glutamate-cysteine ligase regulatory (GCLM), GCLM (gene 2730); assay: LTEA_HepaRG_GCLM: Life Technologies and Expression Analysis (LTEA) Assay for Glutamate-cysteine ligase regulatory (GCLM) using HepaRG (AID 2283500)
Summary of the method: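 Endpoint is GCLM transcript level by qRT-PCR, normalized to three housekeeping genes, after 48 h chemical exposure of human HepaRG cells (0.5% DMSO vehicle, top 100 uM, half-log dilutions). Fitting was bidirectional relative to DMSO.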

[12] = read-out: Glutathione S-transferase M3 (GSTM3), GSTM3 (gene 2947); assay: LTEA_HepaRG_GSTM3: Life Technologies and Expression Analysis (LTEA) Assay for Glutathione S-transferase M3 (GSTM3) using HepaRG (AID 2283501)
Summary of the method: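 Expression of GSTM3 is determined by qRT-PCR in human liver HepaRG cells treated 48 h with an 8-point half-log range from 100 uM in 0.5% DMSO.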

[13] = read-out: Heat shock 70 kDa protein 1 (HSPA1A), gene 3303; assay: LTEA_HepaRG_HSPA1A: Life Technologies and Expression Analysis (LTEA) Assay for Heat shock 70 kDa protein 1 (HSPA1A) using HepaRG (AID 2283502)
Summary of the method: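 Cells were plated and cultured for 48 h, then switched to serum-free induction medium. Chemicals were added at eight half-log concentrations up to 100 uM for 48 h. RNA was then isolated and HSPA1A measured by qRT-PCR with bidirectional curve fitting against DMSO.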

[14] = read-out: Hypoxia-inducible factor 1-alpha (Homo sapiens) (UniProt Q16665); assay: LTEA_HepaRG_HIF1A: Life Technologies and Expression Analysis (LTEA) Assay for Hypoxia-inducible factor 1 (HIF1A) Trancription factor using HepaRG (AID 2283503)
Summary of the method: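 HIF1A transcript level read by qRT-PCR (ACTB, GAPDH, POLR2A normalization) after 48 h chemical exposure of HepaRG cultures. Eight half-log concentrations, top 100 uM, 0.5% DMSO vehicle, duplicates; bidirectional curve fit against DMSO baseline.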

[15] = read-out: 3-Hydroxy-3-Methylglutaryl-CoA Synthase 2 (HMGCS2), HMGCS2 (gene 3158); assay: LTEA_HepaRG_HMGCS2: Life Technologies and Expression Analysis (LTEA) Assay for 3-Hydroxy-3-Methylglutaryl-CoA Synthase 2 (HMGCS2) using HepaRG (AID 2283504)
Summary of the method: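 This steatosis marker was read as HMGCS2 mRNA change in HepaRG cells treated 48 h with up to 100 uM chemical. Normalisation used housekeeping genes; activity in either direction was fitted relative to 0.5% DMSO vehicle.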

HGF (gene 3082) = assay: LTEA_HepaRG_HGF: Life Technologies and Expression Analysis (LTEA) Assay for Hepatocyte Growth Facto (HGF) using HepaRG (AID 2283505)
Summary of the method: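 Using HepaRG monolayers kept in 0.5% DMSO, chemicals were tested in duplicate over eight half-log concentrations from 100 uM for 48 h. Endpoint: HGF mRNA change relative to DMSO, normalized to ACTB/GAPDH/POLR2A.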

[16] = read-out: Insulin Like Growth Factor 1 (IGF1), IGF1 (gene 3479); assay: LTEA_HepaRG_IGF1: Life Technologies and Expression Analysis (LTEA) Assay for Insulin Like Growth Factor 1 (IGF1) using HepaRG (AID 2283506)
Summary of the method: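 Cells are thawed, plated and cultured 48 h, then exposed in duplicate to chemical (highest 100 uM, half-log steps, 0.5% DMSO) for another 48 h. Total RNA is analysed by Fluidigm qRT-PCR for IGF1 expression relative to vehicle.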

[17] = read-out: Intercellular Adhesion Molecule 1 (ICAM1), ICAM1 (gene 3383); assay: LTEA_HepaRG_ICAM1: Life Technologies and Expression Analysis (LTEA) Assay for Intercellular Adhesion Molecule 1 (ICAM1) using HepaRG (AID 2283507)
Summary of the method: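 Using the human liver line HepaRG, compounds are tested in duplicate over 48 h at concentrations up to 100 uM. Expression is determined by TaqMan qRT-PCR, normalized to endogenous controls, and analysed relative to 0.5% DMSO vehicle.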

CYP3A5 (gene 1577) = assay: LTEA_HepaRG_CYP3A5: Life Technologies and Expression Analysis (LTEA) Assay for CYP3A5 using HepaRG (AID 2283493)
Summary of the method: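 Human HepaRG hepatic cells receive 48 h chemical treatment at eight concentrations (half-log steps from 100 uM) in 0.5% DMSO. Expression of CYP3A5 is quantified by Fluidigm qRT-PCR and normalized to three reference genes.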

Measured: AC50

Sequence of Hypoxia-inducible factor 1-alpha (Homo sapiens) (Q16665 whole entry, looked up): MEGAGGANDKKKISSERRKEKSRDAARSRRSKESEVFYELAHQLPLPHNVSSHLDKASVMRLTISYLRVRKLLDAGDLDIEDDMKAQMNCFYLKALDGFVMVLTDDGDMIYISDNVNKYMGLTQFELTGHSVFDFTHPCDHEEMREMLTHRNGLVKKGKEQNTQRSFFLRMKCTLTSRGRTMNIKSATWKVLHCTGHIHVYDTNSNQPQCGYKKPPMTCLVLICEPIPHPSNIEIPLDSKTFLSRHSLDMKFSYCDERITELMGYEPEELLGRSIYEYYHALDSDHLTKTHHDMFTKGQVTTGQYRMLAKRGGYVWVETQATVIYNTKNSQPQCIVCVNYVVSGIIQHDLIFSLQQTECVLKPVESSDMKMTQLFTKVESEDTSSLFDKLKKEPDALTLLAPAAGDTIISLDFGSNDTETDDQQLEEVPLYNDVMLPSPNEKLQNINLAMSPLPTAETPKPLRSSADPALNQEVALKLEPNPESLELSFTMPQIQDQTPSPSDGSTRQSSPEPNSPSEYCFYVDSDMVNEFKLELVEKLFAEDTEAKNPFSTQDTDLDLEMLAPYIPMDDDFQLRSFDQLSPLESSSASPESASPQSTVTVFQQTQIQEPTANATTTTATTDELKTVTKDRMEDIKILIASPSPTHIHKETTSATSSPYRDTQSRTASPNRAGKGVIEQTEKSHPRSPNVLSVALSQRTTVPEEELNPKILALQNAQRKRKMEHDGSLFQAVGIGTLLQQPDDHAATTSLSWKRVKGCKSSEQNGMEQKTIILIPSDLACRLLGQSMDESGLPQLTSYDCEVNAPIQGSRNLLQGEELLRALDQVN
Sequence of Cytochrome P450 3A7 (Homo sapiens) (P24462 whole entry, looked up): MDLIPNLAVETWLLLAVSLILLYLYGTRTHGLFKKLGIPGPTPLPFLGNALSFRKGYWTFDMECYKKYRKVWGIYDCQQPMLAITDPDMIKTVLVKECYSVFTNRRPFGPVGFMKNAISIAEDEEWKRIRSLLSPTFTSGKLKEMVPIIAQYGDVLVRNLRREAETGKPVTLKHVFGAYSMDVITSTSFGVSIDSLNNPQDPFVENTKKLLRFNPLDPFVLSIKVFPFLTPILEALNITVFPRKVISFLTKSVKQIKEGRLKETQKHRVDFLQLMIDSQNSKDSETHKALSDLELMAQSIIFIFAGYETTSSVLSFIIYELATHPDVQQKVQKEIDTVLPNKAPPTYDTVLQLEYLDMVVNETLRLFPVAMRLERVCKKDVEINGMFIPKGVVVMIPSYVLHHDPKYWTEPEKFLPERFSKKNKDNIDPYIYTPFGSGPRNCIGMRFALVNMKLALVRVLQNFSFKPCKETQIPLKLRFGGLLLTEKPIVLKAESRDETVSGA

NC(=O)N(O)[C@@H]1C=C[C@H](Oc2cccc(Oc3ccc(F)cc3)c2)C1
inactive: [3] | [9] | [10] | [12] | HGF (gene 3082)
active: [1] 35.1 µM | [2] 12.7 µM | [4] 33.7 µM | [5] 74.2 µM | [6] 25.6 µM | [7] 74.2 µM | [8] 51 µM | [11] 50 µM | [13] 82.6 µM | [14] 78.7 µM | [15] 40.6 µM | [16] 37.9 µM | [17] 37.3 µM

CC(C)(C)CC(C)(C)c1ccc(O)c(-n2nc3ccccc3n2)c1
active: [5] 50 µM | [6] 50 µM | [7] 50 µM | [13] 72.7 µM | [15] 50 µM | [16] 50 µM
not listed: CYP3A5 (gene 1577)
inactive: all other assays above

CCCCCCCCOC(=O)CCCCCCCCC(=O)OCCCCCCCC
inactive: all assays above

CCc1nn(C2CCCCC2)c2cc(C3(C#N)CCC(C(=O)O)CC3)ccc12 (centres undefined)
active: [1] 77.5 µM | [2] 12.1 µM | [3] 0.313 µM | [4] 87.8 µM | [5] 88.2 µM | [6] 56.7 µM | [7] 63.3 µM | [8] 77.1 µM | [9] 83.6 µM | [10] 85.5 µM | [11] 50 µM | [13] 12.2 µM | [15] 81.8 µM | [16] 57.3 µM | [17] 28.7 µM
inactive: [12] | [14] | HGF (gene 3082)

CC(C)(C)c1cccc(C(C)(C)C)c1O
active: [1] 12.2 µM
not listed: CYP3A5 (gene 1577)
inactive: all other assays above

N#C[C@@H]1CC(F)(F)CN1C(=O)CNC1CC2CCC(C1)N2c1ncccn1 (some centres undefined)
not listed: CYP3A5 (gene 1577)
inactive: all other assays above

C#C[C@]1(O)CC[C@H]2[C@@H]3CCC4=CC(=O)CC[C@@H]4[C@H]3CC[C@@]21C
active: [7] 0.299 µM | [8] 6.05 µM
not listed: [4] | [14] | HGF (gene 3082) | CYP3A5 (gene 1577)
inactive: all other assays above
